The campaign covered roughly 1,500 compounds. About 920 (61%) were called active. No rule for the calls is given here. The set was probably picked from earlier hits. The list shows a part of the results. Entries that show only a call come without a potency. Potency and affinity values are given separately.
Test: Vero 76 cell cytotoxicity, dose response, cytotoxicity control for VEEV inhibitor project (AID 588719)
Settings: Vero 76 cells viability, cytotoxicity counter-screen; series mostly up to 25 µM

SMILES	outcome
OCC1(CCOc2ccccc2)CCN(Cc2nc3ccc(F)cc3[nH]2)CC1	inactive
COc1ccc(S(=O)(=O)N2CCC(C(=O)N[C@@H](C)C(=O)NCc3ccc(F)cc3)CC2)cc1	inactive
CCCN1C(=O)c2ccccc2NC1c1ccc(OC)cc1O (centres undefined)	inactive
COc1ccc(C(=O)/C=C/C(=O)N(CC(=O)NC2CCCCC2)Cc2ccccc2OC)c(O)c1	inactive
CCN1CCN(Cc2nc3ccc([N+](=O)[O-])cc3c(=O)n2-c2ccccc2F)CC1	inactive
Cc1onc(C(=O)Nc2cccc(C(F)(F)F)c2)c1[N+](=O)[O-]	inactive
CC1(NS(=O)(=O)c2ccc(Cl)s2)CCS(=O)(=O)C1 (centres undefined)	inactive
C/C(=N/OCO/N=C(\C)c1ccccc1)c1ccccc1	inactive
O=S(=O)(Nc1nc2ccccc2nc1NCc1ccco1)c1ccc(F)cc1	inactive
O=S(=O)(c1ccc(Cl)cc1)N1CCN(C(=S)Nc2ccccc2F)CC1	inactive
CCC1CCCCN1S(=O)(=O)c1ccc(NC(=O)c2nc(S(C)(=O)=O)ncc2Cl)cc1 (centres undefined)	inactive
CC(C)(C)OC(=O)[C@H](Cc1ccccc1)NC(=O)c1nc[nH]c1C(=O)N1CCN(C(=O)OC(C)(C)C)CC1	inactive
C[C@@H](NC(=O)c1nc[nH]c1C(=O)N1CCN(C(=O)OC(C)(C)C)CC1)c1ccccc1	inactive
CCn1c2ccccc2c2cc(NC(=O)c3ccc(=O)oc3)ccc21	inactive
CN(C)CCOCCOc1ccc(Cl)cc1C(C)(C)C	inactive
O=c1cc(-c2ccccc2)nc(/C=C/c2ccccc2)[nH]1	inactive
Cc1nonc1OC(C)CNCCNc1ccc([N+](=O)[O-])cc1 (centres undefined)	inactive
COc1ccc(-n2c(CN3CCC(C(N)=O)CC3)nc3ccc([N+](=O)[O-])cc3c2=O)c(OC)c1	inactive
CCn1cc(C(=O)O)c(=O)c2cc(F)c(N3CCN(C(=S)NC(=O)c4ccc(F)cc4)CC3)cc21	inactive
S=c1[nH]nc(-c2ccccn2)n1/N=C/c1ccc(-c2ccccc2Br)o1	inactive
O=C(O)c1cccnc1Nc1ccc(Cl)cc1	inactive
O=C(Nc1ccc(Cl)cc1C(=O)c1ccccn1)c1ccccc1	inactive
Cc1cc(C(=O)Cn2nnc3ccccc3c2=O)c(C)n1-c1ccccc1F	inactive
Cc1ccc(C)c(-n2cc(CNC(C)Cn3cncn3)c(-c3ccccc3)n2)c1 (centres undefined)	inactive
O=C(N/N=C(\CC(=O)c1cccs1)C(F)(F)F)c1ccncc1	inactive

SMILES	outcome
CCOC(=O)c1oc2ccc(S(=O)(=O)n3nc(-c4ccc(C)cc4)cc3N)cc2c1C	inactive
CC(=O)Nc1ccc(S(=O)(=O)Nc2nc(C)nc3sc4c(c23)CCC4)cc1	inactive
COc1ccccc1/C=C/C(=O)c1ccc(NC(C)=O)cc1	inactive
CCOC(=O)c1c(CSC(=N)N)n(-c2ccccc2)c2cc(Br)c(OC(C)=O)cc12	inactive
CC(C)=CCN1CCN(Cc2cccc3nccnc23)CC1CCO (centres undefined)	inactive
Cc1ccc(/C([O-])=C(/C(=S)Nc2ccc(SC(F)F)cc2)[n+]2ccccc2)cc1[N+](=O)[O-]	inactive
Cc1ccc(/C=N/NC(=O)C[n+]2ccccc2)s1	inactive
Cc1ccc(NC(=O)NCc2ccc3[nH]c(C)cc3c2)cc1	inactive
COc1cc(/C=C/C(=O)c2c(O)ccc3c(C)cc(=O)oc23)ccc1O	inactive
Cc1ccc(/C=C/c2onc(C)c2S(=O)(=O)N2CCC(C(=O)N3CCN(C)CC3)CC2)cc1	inactive
O=C(NC(Cc1c[nH]c2ccccc12)C(=O)Nc1ccc(F)cc1)c1cccs1 (centres undefined)	inactive
S=c1[nH]nc(-c2ccccc2)n1/N=C/c1ccc(-c2ccccc2Cl)o1	inactive
Cc1ccc(NC(=O)c2ncn(CCCNCC3CCCCC3)n2)cc1C	inactive
CCOc1ccccc1NC(=O)c1cc(S(=O)(=O)NCc2ccco2)ccc1F	inactive
CN1CCc2cccc3c2[C@H]1Cc1ccc(O)c(O)c1-3	inactive
COc1ccc2cc(-c3cc(C(=O)O)c4ccccc4n3)ccc2c1	inactive
CCOc1ccc(NC(=O)c2c(NC(=O)CN3CCN(C)CC3)sc3c2CCC3)cc1	inactive
CCOc1ccc(NC(=O)Cn2sc3nc(C)cc(C)c3c2=O)cc1	inactive
CC(C)CC1c2[nH]c3ccccc3c2CCN1CCCn1cccn1 (centres undefined)	inactive
Nc1ncnn1Cc1ccccc1	inactive
CCOC(=O)C1=NN(C(=O)c2ccc(OC)cc2)C(O)(c2ccc(Cl)cc2)C1 (centres undefined)	inactive
CCC(=NN=C(CC)c1ccccc1O)c1ccccc1O	inactive
C#CCOc1ccc(C2C3=C(CC(C)(C)CC3=O)N(CC(=O)O)C3=C2C(=O)CC(C)(C)C3)cc1OC	inactive
O=c1c2cccnc2[nH]c(=S)n1CCCN1CCN(c2ccccc2F)CC1	inactive
O=C(NCc1ccccc1)C(=O)Nc1nc(-c2ccccc2)cs1	inactive

SMILES	outcome
Cc1cccc(-n2c(O)c(C=Nc3ccccc3-c3n[nH]c(=S)[nH]c3=O)c3ccccc3c2=O)n1	inactive
O=C(CNC(=O)C1COc2ccccc2O1)N/N=C\c1ccc(Cl)cc1 (centres undefined)	inactive
Nc1ccc(C(=O)OCCCc2nc3cc4ccccc4cc3[nH]2)cc1	inactive
CN(C)CCNc1nc2sc3c(c2c(=O)n1-c1ccccc1)CCCCC3	inactive
Cc1ccc(-c2cc(-c3ccco3)c3c(N)c(C(=O)NN)oc3n2)cc1	inactive
Cc1cccc(-c2ccc(NC(=O)C3CCN(CC4CC4)CC3)cc2)c1	inactive
CCn1ncc(CN2CCC(C(=O)Nc3cccc(-c4cccc(F)c4)c3)CC2)c1C	inactive
Cc1cccn2c(=O)c3cc(C#N)c(=NC(=O)c4cccs4)n(CC(C)C)c3nc12	inactive
COCCNC(=S)NCc1ccc2[nH]c3c(c2c1)CCCC3	inactive
Cc1cc2nc3c(=O)[nH]c(=S)[nH]c3nc2cc1NC(=O)C(F)(F)F	inactive
Cc1cccnc1CN1CCN(Cc2nc(C(c3ccccc3)c3ccccc3)no2)CC1	inactive
CN1CCc2nc(SCc3cccc(Br)c3)c(C#N)cc2C1	inactive
COc1ccc2sc(N(CCCN(C)C)C(=O)c3ccc(S(=O)(=O)N(C)C4CCCCC4)cc3)nc2c1	inactive
COc1ccc2sc(N(CCCN(C)C)C(=O)c3ccc(S(=O)(=O)N(C)Cc4ccccc4)cc3)nc2c1	inactive
O=C(NNC(=O)c1cc2cc(OC(F)(F)F)ccc2[nH]1)c1ccc(Cl)cc1	inactive
NNC(=O)c1n[nH]c(=O)c2ccccc12	inactive
Cc1cccc(CS(=O)(=O)c2ncc(Cl)c(C(=O)NCc3ccccc3)n2)c1	inactive
Cc1nc(-c2ccccn2)sc1C(=O)Nc1ccc(Cl)c(Cl)c1	inactive
CCOc1ccc(N2C(=O)CC(Sc3nc4ccc(OCC)cc4s3)C2=O)cc1 (centres undefined)	inactive
CCOc1ccc(Cn2c(=O)sc3ccccc32)cc1	inactive
Cc1ccc2nc(-c3ccc(NC(=S)NCC(C)(C)CN(C)C)cc3)sc2c1	inactive
CC12CCC(C(=NO)C1=O)C2(C)C (centres undefined)	inactive
O=[N+]([O-])c1ccc(CNC2CCCc3ccccc32)cc1 (centres undefined)	inactive
COCCCNCCCCOc1ccc(OCc2ccccc2)cc1	inactive
CN(C)c1ccc(P(=O)(OCc2ccccc2)C(O)c2ccccc2)cc1 (centres undefined)	inactive

SMILES	outcome
CCOc1ccccc1Nc1nnc(SC(C)C(=O)Nc2nc(-c3ccccc3)cs2)s1 (centres undefined)	inactive
CC(Oc1ccccc1F)C(=O)Nc1ccc2ccccc2c1 (centres undefined)	inactive
Cc1cc(C(=O)OC(C)C(=O)Nc2nc(-c3ccccc3)cs2)c(C)o1 (centres undefined)	inactive
CC(Oc1ccc(F)cc1)C(=O)Nc1ccc2ccccc2c1 (centres undefined)	inactive
Cc1cccc(-n2nc([N+](=O)[O-])c(=NC3CCN(Cc4ccccc4)CC3)n2O)c1	inactive
Cc1ccc(C)c(NC(=S)NCCN(C2CCCCC2)C2CCCC2)c1	inactive
Cc1ccc(C(=O)C[n+]2ccccc2C)cc1[N+](=O)[O-]	inactive
CCOc1ccc(-n2c(=O)c3sccc3n(Cc3cccc([N+](=O)[O-])c3)c2=O)cc1	inactive
COC(=O)Cn1c(=O)c(C(=O)CCl)c(N)n(Cc2ccccc2)c1=O	inactive
Cc1nn(C(C)C(=O)Nc2ccccc2Cl)c(=O)c2nn(-c3ccccc3)c(C)c12 (centres undefined)	inactive
Cc1ccc(S(=O)(=O)N2C[C@@H](C)[C@]3(C2)[C@H](O)[C@H](OC(=O)Nc2cccs2)C[C@H]2C(=O)N(c4ccccc4)C(=O)[C@H]23)cc1	inactive
COc1ccc(/C=C2\CCCC3C2=NN(C(=O)CSc2n[nH]c(N)n2)C3c2ccc(OC)cc2)cc1 (centres undefined)	inactive
Cc1ccc2[nH]c(CN3CCC(CO)(CC4CCCCO4)CC3)c(C)c2c1 (centres undefined)	inactive
COc1cc(C(=O)O/N=C2/C=CC(=O)C(C)=C2C)cc(OC)c1OC	inactive
CC[C@@H](O)C[C@H]1CCC[C@@]2(C[C@@H]3OC(=O)/C=C/[C@@](C)(O)[C@@H](O)[C@H](C)[C@@H](O)[C@H](OC4CCC(N(C)C)C(C)O4)[C@@H](O)[C@](C)(O)CCCCC/C=C/[C@@H]4CC(C)(C)O[C@@]4(O)C[C@H](O2)[C@H]3C)O1 (some centres undefined)	inactive
O=C(Cc1cccc2ccccc12)Nc1ccc(Br)cc1C(=O)O	inactive
COc1ccccc1NC(=O)c1cc2ccccc2o/c1=N\O	inactive
CCOC(=O)N1CCN(C(=O)CNC2CCCCCCC2)CC1	inactive
COc1ccc(/C=C/C(=O)NC(=S)N2CCN(c3ccccc3OC)CC2)cc1	inactive
C=CCN=c1scc(-c2ccccc2)n1/N=C/c1ccccn1	inactive
N#C/C(=C/c1ccc(-c2ccc([N+](=O)[O-])cc2)o1)c1nnc(N2CCOCC2)n1-c1ccccc1	inactive
O=C(O)c1ccccc1NC(=O)c1ccccc1Nc1ccccc1	inactive
Cc1cccc2c(=O)n(C(=O)c3ccccc3)c(N)nc12	inactive
Cc1ccc2c(c1)c1c3n2CCN(CC(O)CNC(C)C)C3CCC1 (centres undefined)	inactive

Reference: PubChem BioAssay AID588719 (Southern Research Specialized Biocontainment Screening …, 2011)
